Only some compounds are listed: those with a hit (about 9.3% of all), similar ones and a draw of the others.
HCMV inh – qHTS Assay for inhibitors of the human cytomegalovirus (HCMV); HFF cells, HCMV-luciferase reporter, 72 h; stronger effect = lower value; activity change, negative = inhibition, % at 57.5 µM; hit rate 4.5% among 410,000; AID 1259415, 2018; in the data active = activity change below about -60%; inconclusive = no clear call, values can overlap the other calls; inactive = above about -39%
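Cell-based, HFFs, 1000 cells/well, 16 h 37C; cpds in DMSO + HCMV-luc, MOI 1 PFU/cell; 72 h 37C; OneGlo luminescence after 5 min RT; norm. to buffer vs Salinomycin 10uM.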
FMDV inh – High Throughput Screening for Foot and Mouth Disease Virus Antivirals; Potency, µM (doses to about 57.9 µM), usual class: inhibitors; FMDV antiviral cell-based qHTS; hit rate 1.2% among 410,000; AID 1159524, 2015; calls by dose curve; tested in HEK293T cells; also: read-out not given here; nearly all actives have a fitted effect of over 45% in size
Vaccinia Venus – qHTS for Stage-Specific Inhibitors of Vaccinia Orthopoxvirus: Venus Reporter Primary qHTS. Potency, µM (doses to about 36.5 µM), most hits filed as inhibitors. Vaccinia virus Venus reporter expression, fluorescence. hit rate 0.46% among 330,000. AID 720580, 2013; calls by dose curve; tested in A549 cells; also: nearly all actives have a fitted effect of over 30% in size
Sm TGR block – qHTS Assay for the Inhibitors of Schistosoma Mansoni Peroxiredoxins. hit rate 3% among 360,000. Schistosoma mansoni thioredoxin glutathione reductase (TGR), Q962Y6. purified TGR, DTNB reduction, TNB absorbance 405 nm. Potency, µM (titrated, usually from 114 µM), hits mostly inhibitors; also: nearly all actives have a fitted effect of over 60% in size
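TGR 20 nM + NADPH 100 uM (dispensed conc.), cpd preinc 15 min RT; start with NADPH (500 uM addition) then DTNB (15 mM addition). Kinetic TNB absorbance, 405 nm filter. Four-parameter Hill fit across titration.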
HCV inh – qHTS Assay for Inhibitors of Hepatitis C Virus (HCV). hit rate 3.4% among 340,000. Huh7.5.1 HCVcc-Cre infection, luciferase reporter, 44 h. Potency, µM (top dose mostly 41.8 µM), actives largely listed as inhibitors
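A cell-based infection assay in which seeded cells (1,000 per well) receive test compound after 4 h, are inoculated with HCVcc-Cre at approximately 0.5 moi, and are incubated 44 h before luminescence detection.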
VACV mCherry inh – qHTS for Stage-Specific Inhibitors of Vaccinia Orthopoxvirus: mCherry Reporter Primary qHTS; hit rate 0.63% among 310,000; AID 720579, 2013; Vaccinia virus mCherry reporter infection, fluorescence; Potency, µM (doses to about 36.5 µM), hits mostly inhibitors; calls by dose curve; tested in A549 cells; also: nearly all actives have a fitted effect of over 35% in size
Each line names hits and unclear results; the compound was inactive in the other large screens. Unless noted, calls follow the shape of the dose curve; as a rule, active = well fitted curve in the direction sought with a large enough effect; inconclusive = small, poorly fitted or top-dose-only effect, or another doubt; inactive = no such curve, though single readings can be large; an effect the other way counts as inactive or inconclusive.

O=C(NCC1CCCO1)C1CCN(C2CCN(CCCC3CCCC3)CC2)CC1 (stereo not given)	HCV inh 10µM (no result: Vaccinia Venus, VACV mCherry inh)
CC(C)(C)NC(=O)C(c1ccc(Cl)cc1)N(Cc1ccco1)C(=O)CCl (stereo not given)	FMDV inh inconclusive, Sm TGR block 11µM (no result: Vaccinia Venus, VACV mCherry inh)
CCN(CC)c1ccc(N=Cc2c(O)n(Cc3ccco3)c(=O)[nH]c2=O)cc1	none
Cc1ccc(CN2C(=O)CN=C(c3ccccc3)c3ccccc32)cc1	HCMV inh -74, FMDV inh inconclusive
CCCOc1ccc(C(=O)Nc2ccc(NC(=O)c3cccs3)cc2)cc1	none
O=C(CCc1ccccc1)NNC(=O)COc1ccc(Br)cc1	HCV inh 11µM
CCOC(=O)C1=C(C)N=c2s/c(=C\c3ccncc3)c(=O)n2C1c1ccc2c(c1)OCO2 (stereo not given)	FMDV inh 25µM, HCV inh inconclusive (no result: VACV mCherry inh)
CCc1ccccc1NC(=O)C(=O)NCC(c1cccnc1)N1CCN(c2ccccc2F)CC1 (stereo not given)	FMDV inh 40µM (no result: HCV inh)
CC1CC(C)CN(C(=O)CSc2nnc(-c3ccco3)o2)C1 (stereo not given)	none
Cc1cc(O)c(CN2CCN(S(=O)(=O)c3cccs3)CC2)cc1C(C)C	FMDV inh inconclusive, HCV inh inconclusive (no result: Vaccinia Venus, VACV mCherry inh)
O=C(CN1C(=O)NC2(CCCC2)C1=O)Nc1nc(-c2ccc(F)c(F)c2)cs1	FMDV inh inconclusive, HCV inh 4µM (no result: Vaccinia Venus, VACV mCherry inh)
O=C(Nc1ccc(Cl)cc1)Nc1ccccc1Sc1ncc([N+](=O)[O-])s1	HCMV inh inconclusive, Sm TGR block 4.47µM (no result: Vaccinia Venus, VACV mCherry inh)
CC(O)[C@H]1CN=C(N)N1CC1CCCCC1 (stereo not given in full)	none (no result: Sm TGR block)
CN(CCc1ccccc1)C(=O)c1ccc(NC(=O)Cc2ccc(NC(=O)C3CCCN(C(=O)c4ccccc4)C3)cc2)cc1 (stereo not given)	HCMV inh -76, FMDV inh inconclusive, VACV mCherry inh inconclusive (no result: Sm TGR block)
CCCCc1ccc(NC(=O)CSc2nc(=O)n(CCN(C)C)c3c2CCC3)cc1	Vaccinia Venus 14µM, HCV inh inconclusive, VACV mCherry inh 28µM
O=C(NC1CCCCC1)c1cc2c(cc1Cl)N1CCCCCC1=NS2(=O)=O	HCMV inh -97
O=C(Nc1ccc(N2CCOCC2)c(Cl)c1)c1cc2ccccc2o1	Vaccinia Venus inconclusive, HCV inh inconclusive (no result: HCMV inh, VACV mCherry inh)
C=CCOC(=O)C1=C(C)NC(SCC(=O)Nc2nccs2)=C(C#N)C1c1cccs1 (stereo not given)	HCMV inh inconclusive, FMDV inh inconclusive, HCV inh inconclusive
Fc1ccccc1Nc1c2c(nc3ccccc13)CCC2	HCMV inh inconclusive, FMDV inh inconclusive (no result: HCV inh)
CC(=O)c1ccc(NC(=O)CC2Nc3cc(C)c(C)cc3NC2=O)cc1 (stereo not given)	none (no result: HCV inh)
S=c1c2c(nc3nc[nH]n13)CCC2	FMDV inh inconclusive, Sm TGR block 18µM (no result: Vaccinia Venus, VACV mCherry inh)
S=C(Sc1ccc(Cl)cc1)Sc1ccc(Cl)cc1	Sm TGR block 2µM (no result: HCMV inh, FMDV inh, Vaccinia Venus, HCV inh, VACV mCherry inh)
Cc1ccc(S(=O)(=O)/N=C(/Sc2ccccc2C(=O)O)c2ccccc2)cc1	Sm TGR block 35µM
Cc1cc(C)cc(NC(=O)Cn2nnc(C(=O)NCc3cccs3)c2N)c1	none
O=C(/C=C/c1ccc(Cl)c([N+](=O)[O-])c1)Nc1ccc(N2CCCC2)c(Cl)c1	HCMV inh -68
O=C(Nc1ccccc1Cl)Nc1ccccc1Cl	none
Cc1ccc(C)c(N2CCN(C(=O)CN3C(=O)COc4ccc(S(=O)(=O)N5CCCC5)cc43)CC2)c1	none (no result: HCV inh)
Cc1cc(-c2nc3ccccc3o2)c2ccccc2n1	HCV inh 14µM (no result: Vaccinia Venus, VACV mCherry inh)
CCC1Sc2ccc(S(=O)(=O)Nc3ccc(OC)c(OC)c3)cc2NC1=O (stereo not given)	HCMV inh -76, HCV inh 10µM
Clc1cccc(Cl)c1C[n+]1ccc2ccccc2c1	HCMV inh -94, HCV inh inconclusive (no result: Vaccinia Venus, VACV mCherry inh)
S=C(NCc1ccncc1)Nc1ccc(Br)cc1Cl	Sm TGR block 35µM, HCV inh inconclusive (no result: Vaccinia Venus, VACV mCherry inh)
CC(C)NC(=O)COC(=O)Cn1[nH]c(=O)c2ccccc2c1=O	none (no result: Vaccinia Venus, VACV mCherry inh)
O=C(O)CCc1ccc(-c2cccs2)n1NC(=O)c1ccccc1Br	Sm TGR block inconclusive, HCV inh inconclusive (no result: Vaccinia Venus, VACV mCherry inh)
NC(=O)CSc1nnc(-c2cccs2)n1Cc1ccco1	none (no result: Vaccinia Venus, VACV mCherry inh)
COc1cccc(/C=C/C(=O)Nc2ccc3nc(N4CCN(C)CC4)cc(C)c3c2)c1OC	HCMV inh -106 (no result: HCV inh)
Cc1cc2occ(CC(=O)N(CCC(C)C)c3c(N)n(Cc4ccccc4)c(=O)[nH]c3=O)c2cc1C	HCV inh inconclusive
Cc1cccc(NC(=O)N2CC=C(c3c[nH]c4ccccc34)CC2)c1C	none (no result: HCV inh)
C=CCNC(=S)NNC(=O)C(CCC(C)C)CC(C)(C)O (stereo not given)	HCMV inh -107.3
O=C(CSc1nnc(-c2cccnc2)n1Cc1ccco1)N1c2ccccc2Sc2ccccc21	FMDV inh inconclusive, Sm TGR block 25.1µM (no result: Vaccinia Venus, VACV mCherry inh)
COc1ccc(C(CNC(=O)c2cccc(S(=O)(=O)Nc3ccccc3OC)c2)N2CCCCC2)cc1 (stereo not given)	HCMV inh -99, HCV inh inconclusive (no result: Sm TGR block)
CCCCn1c(=N)n(CC(=O)O)c2ccccc21	none (no result: Sm TGR block)
O=C(COC(=O)C1CC2C=CC1C2)Nc1ccc2c(c1)OC(F)(F)O2 (stereo not given)	none (no result: Vaccinia Venus, VACV mCherry inh)
Nc1nonc1-c1nc2ccccc2n1CC(=O)N/N=C/c1ccc(-c2cccc(C(=O)O)c2)o1	Sm TGR block 50.1µM
CC(C)(CO)NCc1cccs1	FMDV inh inconclusive (no result: Vaccinia Venus, VACV mCherry inh)
COc1ccccc1NC(=O)c1ccc(NC(=O)CNC(=O)c2ccc(OC)c(OC)c2)cc1	none
Cc1nc2ccccc2c(=O)n1/N=C/c1ccc(C(C)C)cc1	HCV inh 25µM (no result: Vaccinia Venus, VACV mCherry inh)
c1ccc(Cn2sc(=Nc3ccccc3)nc2-c2ccccc2)cc1	none (no result: HCMV inh, FMDV inh, Sm TGR block, HCV inh)
CCCC(=O)NC(c1cccc([N+](=O)[O-])c1)c1ccc2cccnc2c1O (stereo not given)	HCMV inh -98, Vaccinia Venus inconclusive, VACV mCherry inh 4µM (no result: Sm TGR block, HCV inh)
COc1ccc(C2=NCC(=O)N(CC(=O)NCc3ccco3)c3sc4c(c32)CCCC4)cc1OC	HCMV inh inconclusive, Sm TGR block 22µM (no result: FMDV inh)
COc1ccc(-c2noc(CNC(=O)Nc3ccc(F)cc3)n2)cc1	none

Bioassay records (PubChem BioAssay)
